Data reported in PubChem BioAssay (EPA / NIEHS).
Active and inactive are the calls of the source. The calls were made as follows: active = hit-call score of the fitted dose curve at least 0.9, where 1 is the maximum; inactive = score below 0.9.

Read-out: Apoptosis regulator Bcl-2 (Homo sapiens) (UniProt P10415)
Test: LTEA_HepaRG_BCL2: Life Technologies and Expression Analysis (LTEA) Assay for Bcl-2 gene using HepaRG (AID 2283475);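 also: BCL2 transcript by TaqMan qRT-PCR normalised to ACTB GAPDH and POLR2A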
Conditions: mRNA level, 48 h; actives raise or lower the signal
Outline: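 Expression change of BCL2 mRNA in HepaRG after 48 h dosing, quantified by TaqMan qRT-PCR against three endogenous controls. Concentration-response used eight points up to 100 uM, vehicle 0.5% DMSO.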

Sequence of Caspase-3 (Homo sapiens) (P42574 whole entry, looked up): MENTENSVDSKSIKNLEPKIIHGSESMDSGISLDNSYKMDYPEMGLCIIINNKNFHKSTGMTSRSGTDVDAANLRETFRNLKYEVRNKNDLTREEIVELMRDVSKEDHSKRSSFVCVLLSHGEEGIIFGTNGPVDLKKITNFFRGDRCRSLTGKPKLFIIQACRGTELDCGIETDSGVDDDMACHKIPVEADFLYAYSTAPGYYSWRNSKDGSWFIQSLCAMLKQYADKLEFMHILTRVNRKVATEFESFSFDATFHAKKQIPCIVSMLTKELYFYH
Sequence of Apoptosis regulator Bcl-2 (Homo sapiens) (P10415 whole entry, looked up): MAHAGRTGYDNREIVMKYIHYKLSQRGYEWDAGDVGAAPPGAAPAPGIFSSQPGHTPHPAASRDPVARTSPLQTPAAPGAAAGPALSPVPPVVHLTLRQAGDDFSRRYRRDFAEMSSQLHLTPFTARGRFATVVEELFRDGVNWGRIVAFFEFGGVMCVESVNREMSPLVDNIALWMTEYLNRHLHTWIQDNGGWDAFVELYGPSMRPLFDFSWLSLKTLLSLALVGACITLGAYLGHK

CN(C)CCCN1c2ccccc2Sc2ccc(Cl)cc21 was tested. Which outcome did it give?
The outcome was “inactive”.

How did the AC50 turn out when CCc1nc(N)nc(N)c1-c1ccc(Cl)cc1 was run?
The AC50 was 50 µM (active).

For CCCCC(CC)CO (stereo unspecified), which outcome is on record?
The outcome was “inactive”.

Which outcome does the source give for Nc1nc(Cl)nc2c1ncn2[C@H]1C[C@H](O)[C@@H](CO)O1 here?
Its outcome is “inactive”.

How did the outcome turn out when CC(COCC(C)OC(=O)c1ccccc1)OC(=O)c1ccccc1 (stereo unspecified) was run?
Its outcome is “inactive”.

Cc1cn([C@H]2C=C[C@@H](CO)O2)c(=O)[nH]c1=O was tested. Which outcome did it give?
The outcome was “inactive”.

With C#CC(O)C(CC)CCCC (stereo unspecified) as the molecule, how does the outcome read?
Its outcome is “inactive”.

For O=NO, which outcome is on record?
The outcome was “inactive”.

With CC(=O)S[C@H](C(=O)N[C@H]1Cc2ccccc2[C@H]2CCC[C@@H](C(=O)O)N2C1=O)C(C)C as the molecule, how does the outcome read?
The outcome was “inactive”.

Which outcome does the source give for O=C1O[C@H]([C@H](O)CO)C(O)=C1O here?
The outcome was “inactive”.

Read-out: Bcl-2 (BID) gene, BID (gene 637)
Test: LTEA_HepaRG_BID: Life Technologies and Expression Analysis (LTEA) Assay for Bcl-2 (BID) gene using HepaRG (AID 2283476)
Conditions: mRNA level, 48 h; actives raise or lower the signal
Outline: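 Gain or loss of BID expression is fitted relative to 0.5% DMSO vehicle. Human HepaRG liver cells received a 48 h chemical exposure over an eight-point concentration range.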

How did the outcome turn out when CN(C)CCCN1c2ccccc2Sc2ccc(Cl)cc21 was run?
The outcome was “inactive”.

With NC(=Nc1ccccc1)Nc1ccccc1 as the molecule, how does the outcome read?
The outcome was “inactive”.

How did the outcome turn out when CCN(CC)CCOc1ccc(C(=C(Cl)c2ccccc2)c2ccccc2)cc1 was run?
Its outcome is “inactive”.

With Oc1ccccc1O as the molecule, how does the outcome read?
Its outcome is “inactive”.

For Cc1cc(SC2=C(O)C[C@@](CCc3ccc(N)cc3)(C(C)C)OC2=O)c(C(C)(C)C)cc1CO, which outcome is on record?
The outcome was “inactive”.

CC(COCC(C)OC(=O)c1ccccc1)OC(=O)c1ccccc1 (stereo unspecified) was tested. Which outcome did it give?
Its outcome is “inactive”.

Cc1cn([C@H]2C=C[C@@H](CO)O2)c(=O)[nH]c1=O was tested. Which outcome did it give?
Its outcome is “inactive”.

C#CC(O)C(CC)CCCC (stereo unspecified) was tested. Which outcome did it give?
Its outcome is “inactive”.

CSc1ccc(Oc2ccc(S(N)(=O)=O)cc2CN(C)C)cc1C was tested. Which outcome did it give?
Its outcome is “inactive”.

For CCCCOC(=O)CCCCC(=O)OCCCC, which outcome is on record?
Its outcome is “inactive”.

For N[C@@H](Cc1c[nH]c2ccccc12)C(=O)O, which outcome is on record?
The outcome was “inactive”.

Which outcome does the source give for CCCCC(CC)COP(=O)(OCC(CC)CCCC)OCC(CC)CCCC (stereo unspecified) here?
The outcome was “inactive”.

For CCCCCCCCCCCCCCOS(=O)(=O)O, which outcome is on record?
Its outcome is “inactive”.

Which outcome does the source give for Nc1nc(=S)c2[nH]cnc2[nH]1 here?
Its outcome is “inactive”.

How did the outcome turn out when CC(=O)S[C@H](C(=O)N[C@H]1Cc2ccccc2[C@H]2CCC[C@@H](C(=O)O)N2C1=O)C(C)C was run?
The outcome was “inactive”.

How did the outcome turn out when CC(=O)OC1CC(C)OC(C)O1 (stereo unspecified) was run?
The outcome was “inactive”.

Read-out: Caspase-3 (Homo sapiens) (UniProt P42574)
Test: LTEA_HepaRG_CASP3: Life Technologies and Expression Analysis (LTEA) Assay for cysteine-aspartic acid protease (CASP3) using HepaRG (AID 2283477)
Conditions: mRNA level, 48 h; actives raise or lower the signal
Outline: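 Differentiated human HepaRG cells in serum-free induction medium were exposed 48 h to 8-point half-log concentrations from 100 uM (0.5% DMSO vehicle). CASP3 mRNA was measured by qRT-PCR, normalised to ACTB, GAPDH and POLR2A, with bidirectional fitting against DMSO.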

With CN(C)CCCN1c2ccccc2Sc2ccc(Cl)cc21 as the molecule, how does the outcome read?
The outcome was “inactive”.

With c1ccc2occc2c1 as the molecule, how does the outcome read?
The outcome was “inactive”.

For NC(=Nc1ccccc1)Nc1ccccc1, which outcome is on record?
Its outcome is “inactive”.

With CCN(CC)CCOc1ccc(C(=C(Cl)c2ccccc2)c2ccccc2)cc1 as the molecule, how does the outcome read?
The outcome was “inactive”.

For NCCOCCOCCN, which outcome is on record?
Its outcome is “inactive”.

For Oc1ccccc1O, which outcome is on record?
Its outcome is “inactive”.

Which outcome does the source give for CCc1nc(N)nc(N)c1-c1ccc(Cl)cc1 here?
The outcome was “inactive”.

For Cc1cc(SC2=C(O)C[C@@](CCc3ccc(N)cc3)(C(C)C)OC2=O)c(C(C)(C)C)cc1CO, which outcome is on record?
The outcome was “inactive”.

How did the outcome turn out when CCCCC(CC)CO (stereo unspecified) was run?
Its outcome is “inactive”.

For Nc1nc(Cl)nc2c1ncn2[C@H]1C[C@H](O)[C@@H](CO)O1, which outcome is on record?
Its outcome is “inactive”.

With O=C(O)CC(O)(CC(=O)O)C(=O)O as the molecule, how does the outcome read?
Its outcome is “inactive”.

O=C(NS(=O)(=O)/C=C/c1cccs1)c1ccc(F)cc1Br was tested. Which outcome did it give?
Its outcome is “inactive”.

How did the outcome turn out when CC(COCC(C)OC(=O)c1ccccc1)OC(=O)c1ccccc1 (stereo unspecified) was run?
The outcome was “inactive”.

How did the outcome turn out when Cc1cn([C@H]2C=C[C@@H](CO)O2)c(=O)[nH]c1=O was run?
The outcome was “inactive”.

With C#CC(O)C(CC)CCCC (stereo unspecified) as the molecule, how does the outcome read?
Its outcome is “inactive”.

For CSc1ccc(Oc2ccc(S(N)(=O)=O)cc2CN(C)C)cc1C, which outcome is on record?
The outcome was “inactive”.

CCCCOC(=O)CCCCC(=O)OCCCC was tested. Which outcome did it give?
The outcome was “inactive”.

With N[C@@H](Cc1c[nH]c2ccccc12)C(=O)O as the molecule, how does the outcome read?
The outcome was “inactive”.

Which outcome does the source give for CCCCC(CC)COP(=O)(OCC(CC)CCCC)OCC(CC)CCCC (stereo unspecified) here?
The outcome was “inactive”.

CC(N)=O was tested. Which outcome did it give?
The outcome was “inactive”.

How did the outcome turn out when O=C1CCCCC1 was run?
The outcome was “inactive”.

With O=NO as the molecule, how does the outcome read?
Its outcome is “inactive”.

Which outcome does the source give for Cc1cc(Cc2ccc(N)c(C)c2)ccc1N here?
Its outcome is “inactive”.

For CCCCCCCCCCCCCCOS(=O)(=O)O, which outcome is on record?
Its outcome is “inactive”.

With Nc1nc(=S)c2[nH]cnc2[nH]1 as the molecule, how does the outcome read?
Its outcome is “inactive”.

Which AC50 does the source give for COc1ccc(OC(F)(F)F)cc1CN[C@H]1CCCN[C@H]1c1ccccc1 here?
Its AC50 is 81.8 µM (active).

Which outcome does the source give for CC(=O)S[C@H](C(=O)N[C@H]1Cc2ccccc2[C@H]2CCC[C@@H](C(=O)O)N2C1=O)C(C)C here?
The outcome was “inactive”.

How did the outcome turn out when CC(=O)OCC(COC(C)=O)OC(C)=O was run?
The outcome was “inactive”.

For O=C1O[C@H]([C@H](O)CO)C(O)=C1O, which outcome is on record?
Its outcome is “inactive”.

How did the outcome turn out when CC(=O)OC1CC(C)OC(C)O1 (stereo unspecified) was run?
Its outcome is “inactive”.
